Results filed as inconclusive are left out. Entries that show only a call come without a potency. The source made the active and inactive calls. Unless noted, the call rests on the fitted dose curve; in most records, active means well fitted curve in the direction sought with a large enough effect in the repeat runs; inconclusive means weak or mixed curves; inactive means no such curve, though single readings can be large; an effect the other way counts as inactive or inconclusive.
How the values were obtained:
[1] = qHTS assay to identify small molecule agonists of the androgen receptor (AR) signaling pathway in the presence of an antagonist - cell viability counter screen (AID 1259379); further: nearly all actives have a fitted effect of over 25% in size; further: potency means the concentration at half of the fitted maximal effect
Outline: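 Viability counter screen: CellTiter-Fluor fluorescence, measured in the same wells as the luciferase read-out. MDA-kb2 cells, 3,000/well, with nilutamide at 3.0uM final and compounds at 15 concentrations, 16 hr at 37C, 0% CO2.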

[2] = qHTS assay to identify small molecule antagonists of the estrogen receptor beta (ER-beta) signaling pathway - cell viability counter screen (AID 1259382); further: nearly all actives have a fitted effect of over 55% in size; further: potency means the concentration at half of the fitted maximal effect
Outline: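 Luminescent ATP read-out (CellTiter-Glo, 30 min, RT) taken in the same wells as the bla reporter assay. HEK293T ER-beta-UAS-bla cells in 2% charcoal-stripped FBS were exposed to compounds with 1nM E2 for 16 hr at 37C.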

[3] = target: Estrogen receptor (Homo sapiens) (UniProt P03372); assay: qHTS assay to identify small molecule agonists of the estrogen receptor alpha (ER-alpha) signaling pathway in the presence of an antagonist (AID 1259383; calls by dose curve; further: top concentration of the series differs between compounds; nearly all actives have a fitted effect of over 15% in size)
Estrogen receptor (Homo sapiens), sequence (P03372 whole entry, looked up): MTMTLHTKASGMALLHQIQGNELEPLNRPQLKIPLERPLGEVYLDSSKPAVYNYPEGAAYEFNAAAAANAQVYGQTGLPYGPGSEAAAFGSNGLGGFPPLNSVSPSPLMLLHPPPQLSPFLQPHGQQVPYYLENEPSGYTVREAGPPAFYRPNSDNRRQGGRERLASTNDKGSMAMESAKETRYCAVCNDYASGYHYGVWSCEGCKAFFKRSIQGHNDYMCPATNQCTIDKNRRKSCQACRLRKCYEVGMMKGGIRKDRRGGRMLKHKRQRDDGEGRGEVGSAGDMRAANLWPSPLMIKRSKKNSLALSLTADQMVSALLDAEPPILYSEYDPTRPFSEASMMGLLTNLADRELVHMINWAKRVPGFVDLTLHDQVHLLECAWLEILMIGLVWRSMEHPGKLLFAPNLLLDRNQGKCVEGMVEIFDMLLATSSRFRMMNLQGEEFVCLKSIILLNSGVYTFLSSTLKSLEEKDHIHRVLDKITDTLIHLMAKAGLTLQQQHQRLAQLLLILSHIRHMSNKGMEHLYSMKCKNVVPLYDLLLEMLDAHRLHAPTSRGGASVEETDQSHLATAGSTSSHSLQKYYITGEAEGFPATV
Outline: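 Luciferase luminescence (ONE-Glo, 30min at room temperature) measured in VM7Luc4E2 cells after 22hr compound exposure at 15 concentrations, with 10.0nM ICI-182,780 final present; cells express endogenous ER-alpha and carry four EREs upstream of luciferase.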

[4] = qHTS assay to identify small molecule agonists or antagonists of the thyroid stimulating hormone receptor (TSHR) signaling pathway - wild type cell line counter screen (AID 1259384; calls by dose curve)
Outline: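 Wild-type Hek293 cells, 800/well, 18 h at 37C, then compound with Ro20-1724 for 30 min RT. cAMP by HTRF (cAMP-d2/anti-cAMP cryptate), 1 h RT, fluorescence read. 15 concentrations, triplicates.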

[5] = target: Thyrotropin receptor (Homo sapiens) (UniProt P16473); assay: qHTS assay to identify small molecule antagonists of the thyroid stimulating hormone receptor (TSHR) signaling pathway (AID 1259385; calls by dose curve; further: nearly all actives have a fitted effect of over 20% in size; further: potency means the concentration at half of the fitted maximal effect)
Thyrotropin receptor (Homo sapiens), sequence (P16473 whole entry, looked up): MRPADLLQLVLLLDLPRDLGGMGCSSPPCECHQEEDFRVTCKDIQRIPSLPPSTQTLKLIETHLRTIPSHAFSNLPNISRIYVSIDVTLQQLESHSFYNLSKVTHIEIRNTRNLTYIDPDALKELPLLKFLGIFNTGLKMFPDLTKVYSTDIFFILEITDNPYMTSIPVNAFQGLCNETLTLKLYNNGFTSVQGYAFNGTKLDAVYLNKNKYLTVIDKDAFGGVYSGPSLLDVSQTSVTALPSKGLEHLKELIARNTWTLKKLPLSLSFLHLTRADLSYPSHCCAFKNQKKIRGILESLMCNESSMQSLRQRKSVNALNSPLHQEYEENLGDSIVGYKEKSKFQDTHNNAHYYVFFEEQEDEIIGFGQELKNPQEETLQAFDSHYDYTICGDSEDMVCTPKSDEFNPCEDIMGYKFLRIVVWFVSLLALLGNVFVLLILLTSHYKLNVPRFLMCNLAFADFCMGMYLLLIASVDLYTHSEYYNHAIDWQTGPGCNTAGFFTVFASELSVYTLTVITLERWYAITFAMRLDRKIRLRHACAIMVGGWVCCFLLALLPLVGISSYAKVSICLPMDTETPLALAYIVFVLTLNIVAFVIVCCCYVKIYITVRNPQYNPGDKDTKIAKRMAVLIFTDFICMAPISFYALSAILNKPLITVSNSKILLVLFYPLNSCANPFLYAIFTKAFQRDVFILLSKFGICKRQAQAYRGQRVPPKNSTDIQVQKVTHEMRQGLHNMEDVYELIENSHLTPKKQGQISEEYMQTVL
Outline: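 TSHR-HEK293 cells (800/well) plated 18 h, then compounds with Ro20-1724 and TSH at 1.5 ng/mL final, 30 min at room temperature. cAMP quantified by HTRF (cAMP-d2/anti-cAMP-cryptate, 1 h); 15 concentrations in triplicate.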

[6] = qHTS assay to identify small molecule agonists of the TGF-beta/Smad signaling pathway - cell viability counter screen (AID 1346829); further: nearly all actives have a fitted effect of over 45% in size; further: potency means the concentration at half of the fitted maximal effect
Outline: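 SBE-bla HEK 293T cells plated overnight, compound exposure 5 hr at 37 C. Viability read in the same wells by CellTiter-Glo luminescence after 30 min at room temperature, following the beta-lactamase read.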

[7] = qHTS assay to identify small molecule agonists of the TGF-beta/Smad signaling pathway (AID 1346859; active means well fitted activation curve with a large enough effect in the signal ratio in the repeat runs, not every such curve was filed as active; the % refers to the signal ratio; further: series mostly up to about 77 µM)
Outline: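 Smad-responsive beta-lactamase reporter cells (HEK 293T) received compounds from DMSO stocks after overnight attachment, were incubated 5 hr, then treated 2 hr with FRET substrate before dual-emission fluorescence measurement (405 nm excitation).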

[8] = target: Thyrotropin-releasing hormone receptor (Homo sapiens) (UniProt P34981); assay: qHTS assay to identify small molecule antagonists of the thyrotropin-releasing hormone receptor (TRHR) signaling pathway (AID 1346877; active means well fitted inhibition curve with a large enough effect in the repeat runs, not every such curve was filed as active; further: potency means the concentration at half of the fitted maximal effect)
Thyrotropin-releasing hormone receptor (Homo sapiens), sequence (P34981 whole entry, looked up): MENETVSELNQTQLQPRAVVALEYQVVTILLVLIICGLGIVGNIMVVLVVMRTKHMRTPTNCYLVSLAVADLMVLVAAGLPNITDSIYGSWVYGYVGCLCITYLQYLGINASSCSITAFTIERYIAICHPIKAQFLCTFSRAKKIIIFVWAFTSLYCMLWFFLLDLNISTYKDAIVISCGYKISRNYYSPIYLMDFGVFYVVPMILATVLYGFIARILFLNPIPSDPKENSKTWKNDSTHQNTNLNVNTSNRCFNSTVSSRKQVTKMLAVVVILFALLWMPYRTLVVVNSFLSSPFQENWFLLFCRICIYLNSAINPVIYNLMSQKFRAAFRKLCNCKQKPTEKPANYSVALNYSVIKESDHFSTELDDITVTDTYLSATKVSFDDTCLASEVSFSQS
Outline: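 HEK293/TRHR cells, 18 h, 37 °C; Ca2+ dye 2 h; cpd 5 min RT; TRH 1 nM final; fluorescence read 3 min, 1 s intervals; 15 concs, triplicate.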

[9] = Caspase-3/7 induction in HepG2 cells by small molecules, qHTS assay (AID 1346978); further: nearly all actives have a fitted effect of over 15% in size; further: potency means the concentration at half of the fitted maximal effect
Outline: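 Wild-type HepG2 cells, 2,000/well, settled 5 hr at 37 C and 5% CO2, then compound-treated for 17 hr; caspase-3/7 activity read by luminescent Caspase-Glo 3/7 after 30 min at room temperature.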

[10] = qHTS assay to identify small molecule agonists of the estrogen receptor alpha (ER-alpha) signaling pathway in the presence of an antagonist - cell viability counter screen (AID 1259386);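 further: cells exposed to compounds for 22 h at 37 °C before the viability read; nearly all actives have a fitted effect of over 30% in size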; further: potency means the concentration at half of the fitted maximal effect
Outline: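 Read-out: CellTiter-Fluor fluorescence after 1hr reagent incubation, measured in the same wells as the luciferase readout. VM7Luc4E2 cells were exposed to 15 compound concentrations with 10.0nM ICI-182,780 for 22hr at 37C.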

[11] = target: Progesterone receptor (Homo sapiens) (UniProt P06401); assay: qHTS assay to identify small molecule antagonists of the progesterone receptor (PR) signaling pathway (AID 1346795; active means well fitted inhibition curve with a large enough effect in the signal ratio in the repeat runs, not every such curve was filed as active; the % refers to the signal ratio; further: potency means the concentration at half of the fitted maximal effect)
Progesterone receptor (Homo sapiens), sequence (P06401 whole entry, looked up): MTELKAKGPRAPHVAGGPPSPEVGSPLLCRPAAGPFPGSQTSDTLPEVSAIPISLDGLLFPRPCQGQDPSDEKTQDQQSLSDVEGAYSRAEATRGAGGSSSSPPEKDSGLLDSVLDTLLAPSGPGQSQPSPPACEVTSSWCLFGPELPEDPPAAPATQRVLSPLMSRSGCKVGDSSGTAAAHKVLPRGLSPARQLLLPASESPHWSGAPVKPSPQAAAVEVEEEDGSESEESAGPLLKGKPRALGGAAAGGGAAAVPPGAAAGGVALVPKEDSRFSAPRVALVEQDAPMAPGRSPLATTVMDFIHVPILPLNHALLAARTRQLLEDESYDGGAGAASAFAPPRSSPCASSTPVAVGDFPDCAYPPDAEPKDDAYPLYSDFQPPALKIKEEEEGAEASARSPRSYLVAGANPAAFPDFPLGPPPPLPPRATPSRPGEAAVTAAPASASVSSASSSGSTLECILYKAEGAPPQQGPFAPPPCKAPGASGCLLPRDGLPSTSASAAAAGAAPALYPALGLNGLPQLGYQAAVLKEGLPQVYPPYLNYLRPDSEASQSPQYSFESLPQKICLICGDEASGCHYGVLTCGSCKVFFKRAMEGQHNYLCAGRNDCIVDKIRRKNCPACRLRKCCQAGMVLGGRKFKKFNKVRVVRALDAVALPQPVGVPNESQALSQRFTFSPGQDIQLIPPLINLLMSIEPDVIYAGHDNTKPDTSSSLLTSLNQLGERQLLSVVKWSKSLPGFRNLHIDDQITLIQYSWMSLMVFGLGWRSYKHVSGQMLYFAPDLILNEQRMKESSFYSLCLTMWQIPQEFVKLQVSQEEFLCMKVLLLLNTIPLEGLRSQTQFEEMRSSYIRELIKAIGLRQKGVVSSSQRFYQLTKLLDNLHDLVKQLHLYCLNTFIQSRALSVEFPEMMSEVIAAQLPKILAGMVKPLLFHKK
Outline: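 HEK293T PR-UAS-bla reporter cells in charcoal-stripped serum (2%) received compound after a 6 hr settling period, followed by R5020 agonist at 1 nM final; 16 hr incubation preceded the FRET substrate step and fluorescence measurement.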

[12] = qHTS assay to identify small molecule agonists of the progesterone receptor (PR) signaling pathway - cell viability counter screen (AID 1346799; calls by dose curve; further: potency means the concentration at half of the fitted maximal effect; nearly all actives have a fitted effect of over 45% in size)
Outline: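 Counter screen for cytotoxicity: compound-treated PR-UAS-bla HEK293T cells (16 hr, 37C, 5% CO2) were assayed with CellTiter-Glo, luminescence measured after 30 min at room temperature.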

[13] = qHTS assay to identify small molecule antagonists of the TGF-beta/Smad signaling pathway - cell viability counter screen (AID 1346824); further: nearly all actives have a fitted effect of over 50% in size
Outline: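 SBE-bla HEK 293T cells, incubated overnight, then compound plus 0.25 ng/mL TGF-beta1 (stock added) for 5 hr at 37 C. Viability was read in the same wells by CellTiter-Glo luminescence after 30 min at room temperature.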

[14] = target: Thyrotropin-releasing hormone receptor (Homo sapiens) (UniProt P34981); assay: qHTS assay to identify small molecule agonists of the thyrotropin-releasing hormone receptor (TRHR) signaling pathway (AID 1346891; calls by dose curve; further: potency means the concentration at half of the fitted maximal effect;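 on activation: HEK293 cells expressing TRHR with calcium dye readout; series mostly up to about 58 µM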)
Outline: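 Agonist-mode calcium mobilisation screen: TRHR-transfected HEK293 cells cultured overnight (18 h), dye-loaded for 2 h at 37 °C, exposed to compounds, and monitored by fluorescence for 3 min.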

[15] = target: Androgen receptor (Homo sapiens) (UniProt P10275); assay: qHTS assay to identify small molecule agonists of the androgen receptor (AR) signaling pathway in the presence of an antagonist (AID 1259381; calls by dose curve; further: nearly all actives have a fitted effect of over 15% in size)
Androgen receptor (Homo sapiens), sequence (P10275 whole entry, looked up): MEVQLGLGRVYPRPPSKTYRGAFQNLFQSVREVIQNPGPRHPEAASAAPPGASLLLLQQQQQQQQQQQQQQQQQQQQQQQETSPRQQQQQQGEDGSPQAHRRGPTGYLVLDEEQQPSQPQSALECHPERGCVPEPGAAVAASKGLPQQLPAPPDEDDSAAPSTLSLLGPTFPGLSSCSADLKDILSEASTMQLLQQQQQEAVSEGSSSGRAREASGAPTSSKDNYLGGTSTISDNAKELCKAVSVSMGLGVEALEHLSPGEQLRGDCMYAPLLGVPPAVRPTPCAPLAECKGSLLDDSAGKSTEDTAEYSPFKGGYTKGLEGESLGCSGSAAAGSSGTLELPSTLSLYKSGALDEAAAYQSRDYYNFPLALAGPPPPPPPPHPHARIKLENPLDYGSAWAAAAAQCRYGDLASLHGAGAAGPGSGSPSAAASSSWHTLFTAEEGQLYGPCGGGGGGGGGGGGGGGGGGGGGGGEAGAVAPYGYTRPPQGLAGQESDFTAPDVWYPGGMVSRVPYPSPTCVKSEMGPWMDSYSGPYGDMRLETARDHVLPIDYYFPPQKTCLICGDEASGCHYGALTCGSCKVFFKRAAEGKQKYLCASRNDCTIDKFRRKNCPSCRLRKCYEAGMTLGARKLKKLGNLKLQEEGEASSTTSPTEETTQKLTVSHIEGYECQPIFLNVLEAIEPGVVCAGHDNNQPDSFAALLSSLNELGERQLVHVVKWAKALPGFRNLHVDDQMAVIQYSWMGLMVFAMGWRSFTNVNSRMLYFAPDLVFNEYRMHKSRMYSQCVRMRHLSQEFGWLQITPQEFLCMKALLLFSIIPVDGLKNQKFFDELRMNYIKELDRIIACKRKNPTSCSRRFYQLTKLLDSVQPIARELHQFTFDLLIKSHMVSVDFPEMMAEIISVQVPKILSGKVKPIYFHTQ
Outline: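 Luciferase read-out (ONE-Glo, 30min room temperature) in MDA-kb2 MMTV-reporter cells; agonist mode run in presence of AR antagonist nilutamide, 3.0uM final. Compounds tested as 15-point series, 16hr exposure at 37C, 0% CO2.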

[16] = target: Progesterone receptor (Homo sapiens) (UniProt P06401); assay: qHTS assay to identify small molecule agonists of the progesterone receptor (PR) signaling pathway (AID 1346784; calls by dose curve; further: nearly all actives have a fitted effect of over 30% in size)
Outline: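 Agonist mode, quantitative HTS format in a HEK 293T line expressing a UAS-controlled beta-lactamase reporter; 16 hr compound exposure at 37C in 2% charcoal-stripped FBS, then LiveBLAzer B/G FRET fluorescence.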

[17] = Human pregnane X receptor (PXR) small molecule agonists, qHTS cell viability counter screen (AID 1346977); further: nearly all actives have a fitted effect of over 50% in size; further: potency means the concentration at half of the fitted maximal effect
Outline: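 Measures live-cell protease fluorescence (CellTiter-Fluor) in PXR-Luc HepG2 cells treated 24hr with compounds at 37C. Cells had 5hr to attach before pin transfer of DMSO solutions.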

[18] = qHTS assay to identify small molecule antagonists of the progesterone receptor (PR) signaling pathway - cell viability counter screen (AID 1346798); further: nearly all actives have a fitted effect of over 50% in size; further: potency means the concentration at half of the fitted maximal effect
Outline: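 Same-well multiplex: after 16 hr at 37C with compound and R5020 stimulation, HEK293T cells carrying a UAS-bla reporter received LiveBLAzer substrate (2 hr RT), then CellTiter-Glo (30 min RT) for luminescent viability.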

Row | Structure (SMILES) | Potency [1] | Potency [2] | Potency [3] | outcome [4] | Potency [5] | Potency [6] | outcome [7] | Potency [8] | Potency [9] | Potency [10] | Potency [11] | Potency [12] | Potency [13] | Potency [14] | Potency [15] | Potency [16] | Potency [17] | Potency [18] | outcome [13]
1 | C=CCC1=C(C)C(OC(=O)C2C(C=C(C)C)C2(C)C)CC1=O (centres undefined) | 61.1 µM (active) | inactive | inactive | inactive | 61.1 µM (active) | inactive | inactive | inactive | inactive | – | – | – | – | – | – | – | – | – | –
2 | Cc1cc(SCc2sc(-c3ccc(C(F)(F)F)c(F)c3)nc2C)ccc1OCC(=O)O | inactive | 13.7 µM (active) | inactive | – | – | inactive | – | inactive | – | inactive | 17.2 µM (active) | 8.63 µM (active) | inactive | inactive | – | – | – | – | –
3 | CCC(C)c1cc([N+](=O)[O-])cc([N+](=O)[O-])c1OC(=O)C=C(C)C (centres undefined) | 54.5 µM (active) | – | – | inactive | – | inactive | – | inactive | inactive | 54.5 µM (active) | 12.2 µM (active) | – | inactive | inactive | inactive | inactive | 27.3 µM (active) | – | –
4 | O=[N+]([O-])O.O=[N+]([O-])O.[Cd] | inactive | 54.5 µM (active) | – | – | inactive | – | – | – | inactive | – | – | 4.86 µM (active) | – | – | – | – | 5.45 µM (active) | 3.06 µM (active) | inactive
5 | CN(C)c1ccc(N=Nc2ccccc2)cc1 | 48.6 µM (active) | inactive | – | inactive | – | inactive | inactive | inactive | inactive | 48.6 µM (active) | – | – | inactive | inactive | – | – | – | inactive | –
6 | C[C@]12CC[C@H]3[C@@H](CCC4=CC(=O)CC[C@@]43C)[C@@H]1CC[C@@H]2O | inactive | inactive | inactive | inactive | inactive | inactive | inactive | – | – | inactive | – | – | inactive | – | – | – | inactive | – | –
7 | O=C(O)COc1nc(Cl)c(Cl)cc1Cl | inactive | inactive | inactive | inactive | – | – | – | inactive | inactive | inactive | – | 27.9 µM (active) | inactive | inactive | – | – | inactive | – | –
8 | COc1cc(C=O)cc2c1[C@H](COC(N)=O)[C@]1(OC(C)=O)ON2C[C@H]2[C@@H]1N2C(C)=O | 27.3 µM (active) | inactive | inactive | inactive | – | inactive | inactive | inactive | 0.193 µM (active) | – | – | – | inactive | inactive | – | – | 1.93 µM (active) | – | –
9 | ClC(Cl)=C(c1ccc(Cl)cc1)c1ccc(Cl)cc1 | inactive | – | inactive | inactive | – | inactive | inactive | inactive | inactive | inactive | 6.26 µM (active) | 61.1 µM (active) | inactive | inactive | – | inactive | inactive | inactive | –
10 | CCOC(=O)c1ccccc1S(=O)(=O)NC(=O)Nc1nc(Cl)cc(OC)n1 | inactive | inactive | inactive | inactive | inactive | inactive | inactive | – | inactive | inactive | inactive | – | – | – | – | inactive | inactive | – | –
11 | C[C@H]1CC[C@@H]2[C@@H](C)[C@H]3[C@H](C[C@H]4[C@@H]5CC=C6CC(O[C@@H]7O[C@H](CO)[C@H](O)[C@H](O[C@@H]8O[C@H](CO)[C@@H](O)[C@H](O)[C@H]8O)[C@H]7O[C@H]7O[C@@H](C)[C@H](O)[C@@H](O)[C@H]7O)CC[C@]6(C)[C@H]5CC[C@]34C)N2C1 (some centres undefined) | 22.4 µM (active) | 25.1 µM (active) | inactive | inactive | 10 µM (active) | 12.7 µM (active) | – | 7.82 µM (active) | inactive | 28.2 µM (active) | – | 22.4 µM (active) | – | 8.99 µM (active) | – | – | 11.2 µM (active) | 31.6 µM (active) | –
12 | CCOP(=O)(NC(C)C)Oc1ccc(SC)c(C)c1 (centres undefined) | inactive | inactive | – | inactive | – | inactive | inactive | inactive | inactive | inactive | – | – | inactive | inactive | – | inactive | inactive | – | –
13 | CCCN(CCC)CCc1c[nH]c2ccccc12 | inactive | inactive | inactive | inactive | inactive | inactive | inactive | inactive | inactive | inactive | – | – | inactive | inactive | – | inactive | – | – | –
14 | CN(C)[C@@H]1C(=O)C(C(N)=O)=C(O)[C@@]2(O)C(=O)C3=C(O)c4c(O)ccc(Cl)c4[C@@](C)(O)[C@H]3C[C@@H]12 | inactive | inactive | – | – | – | inactive | – | inactive | – | inactive | – | – | inactive | inactive | – | – | – | – | –

— PubChem BioAssay (Tox21)
